# Assay results taken from PubChem BioAssay (Tox21).
# Where “and” joins values, the source holds several entries; their conditions need not be identical. Equal entries are not always repeated. Values without a mark were called inactive. Inconclusive results are not listed. A call without a number means that no potency is given here. Calls of active or inactive are those of the source. Unless noted, calls follow the shape of the full dose curve.
# Columns and labels:
# [1] = Nuclear factor erythroid 2-related factor 2/antioxidant responsive element (Nrf2/ARE) small molecule agonists: luciferase reporter gene qHTS assay in human keratinocytes (AID 1919969); also: nearly all actives have a fitted effect of over 35% in size; also: potency is read from the fitted curve at half-maximal effect
# [2] = target: KiSS-1 receptor (Homo sapiens) (UniProt Q969F8); experiment: Human kisspeptin (KISS1R) small molecule agonists, calcium flux assay in KISS1R-HEK293 cells (AID 1920064; active = well fitted activation curve with a large enough effect in the repeat runs)
# Method in brief: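 After overnight (18 h) culture at 37 C/5% CO2, human KISS1R-HEK293 cells received calcium dye for 1 h, then test compound; emission at 540 nm (excitation 480 nm) was tracked for 3 min.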
# [3] = G protein-coupled receptor (GPCR) small molecule agonists, calcium flux assay: HEK293 wild type cell line counter screen (AID 1920065)
# Method in brief: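 Following 18 h incubation at 37 C/5% CO2, plates got calcium dye for 1 h; compounds, ATP or DMSO were then pinned in and fluorescence followed kinetically (480/540 nm).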
# [4] = p53 small molecule agonists, cell-based qHTS assay with human liver microsomes (AID 1963577);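 also: p53 response element beta-lactamase reporter cells with liver microsomes plus NADPH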
# Method in brief: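 Reporter activation was measured by LiveBLAzer fluorescence intensity in p53RE-bla cells, which had been exposed to compounds for 16 h at 37 C alongside 0.5 mg/mL human liver microsomes and 0.5 mg/mL NADPH (final concentrations).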
# [5] = p53 small molecule agonists, cell-based qHTS assay with rat liver microsomes (AID 1963578)
# Method in brief: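 Compound in DMSO added to p53RE-bla cells 5 h post-plating; rat microsomes/NADPH 0.5 mg/mL final; 16 h, 37 C; LiveBLAzer 2 h RT.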
# [6] = p53 small molecule agonists, cell-based qHTS assay with rat liver microsomes: qHTS cell viability counter screen (AID 1963580); also: nearly all actives have a fitted effect of over 45% in size
# Method in brief: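 Cytotoxicity counter screen: intracellular ATP measured by CellTiter-Glo luminescence in the same wells as the beta-lactamase reporter read, on HCT-116 p53RE-bla cells exposed 16 h at 37 C to compounds with rat liver microsomes and NADPH, each 0.5 mg/mL final.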
# [7] = p53 small molecule agonists, cell-based qHTS assay: qHTS cell viability counter screen (AID 1963581); also: nearly all actives have a fitted effect of over 45% in size
# Method in brief: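 qHTS counter screen: 16 h compound exposure at 37 C of p53RE-bla HCT-116 cells (4,000 per well, seeded 5 h prior), cell viability by ATP luminescence.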
# [8] = p53 small molecule agonists, cell-based qHTS assay (AID 1963582; active = well fitted activation curve with a large enough effect in the signal ratio in the repeat runs, not every such curve was filed as active; the % refers to the signal ratio)
# Method in brief: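 Measured: fluorescence from cleaved LiveBLAzer substrate. System: p53RE-bla cells, 16 h compound treatment at 37 C, 2 h substrate step at room temperature.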
# [9] = target: 5-hydroxytryptamine receptor 2A (Homo sapiens) (UniProt P28223); experiment: 5-hydroxytryptamine receptor 2A (HTR2A) small molecule antagonists, cell-based qHTS assay (AID 1963586); also: nearly all actives have a fitted effect of over 45% in size; also: potency is read from the fitted curve at half-maximal effect
# Method in brief: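 CHO cells stably expressing human HTR2A were plated for 18 h at 37 C, then loaded with calcium dye for 1 h. Compounds were preincubated 5 min at room temperature before DOI (4 nM solution) was added. Kinetic fluorescence was read for 3 min.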
# [10] = target: 5-hydroxytryptamine receptor 2A (Homo sapiens) (UniProt P28223); experiment: 5-hydroxytryptamine receptor 2A (HTR2A) small molecule agonists, cell-based qHTS assay (AID 1963587); also: nearly all actives have a fitted effect of over 30% in size; also: potency is read from the fitted curve at half-maximal effect
# Method in brief: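 CHO cells stably expressing human HTR2A, plated 18 h, loaded with calcium dye 1 h at 37 C. Agonist mode: compounds added and intracellular calcium fluorescence recorded kinetically for 2 min at 1 sec intervals.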
# [11] = target: Muscarinic acetylcholine receptor M1 (Homo sapiens) (UniProt P11229); experiment: Cholinergic receptor muscarinic 1 (CHRM1) small molecule antagonists, cell-based qHTS assay (AID 1963588); also: nearly all actives have a fitted effect of over 40% in size; also: potency is read from the fitted curve at half-maximal effect
# Method in brief: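 Compounds were tested at 15 concentrations in three independent runs. Dye-loaded CHRM1-CHO cells were exposed 5 min at room temperature before stimulation by acetylcholine added at 50nM. Intracellular calcium was read kinetically on FDSS for 3 min.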
# [12] = target: Muscarinic acetylcholine receptor M1 (Homo sapiens) (UniProt P11229); experiment: Cholinergic receptor muscarinic 1 (CHRM1) small molecule agonists, cell-based qHTS assay (AID 1963589); also: nearly all actives have a fitted effect of over 35% in size
# Method in brief: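 Kinetic fluorescence (1 s intervals) of calcium-sensitive dye in human M1 CHO cells after compound addition; cells pre-incubated 18 h at 37 C/5% CO2 and dye-loaded 1 h.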
# [13] = cAMP Responsive Elements (CRE) small molecule agonists, cell-based qHTS assay (AID 1963590); also: potency is read from the fitted curve at half-maximal effect
# Method in brief: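 Test agents in DMSO were incubated 3 h at 37 C/5% CO2 with CRE-bla HEK 293T cells seeded 18 h earlier; LiveBLAzer B/G FRET substrate was added and read after 2 h at room temperature.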
# [14] = cAMP Responsive Elements (CRE) small molecule antagonists, cell-based qHTS assay (AID 1963591; active = well fitted inhibition curve with a large enough effect in the signal ratio in the repeat runs, not every such curve was filed as active; the % refers to the signal ratio)
# Method in brief: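 Reporter line CRE-bla HEK 293T in dialyzed-FBS DMEM; cells preincubated 18 h, treated 3 h with compound plus NKH477 (0.25 uM final); LiveBLAzer FRET, 2 h RT.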
# [15] = target: Beta-2 adrenergic receptor (Homo sapiens) (UniProt P07550); experiment: Adrenergic beta2 receptor (ADRB2) small molecule antagonists, cell-based qHTS assay (AID 1963592); also: nearly all actives have a fitted effect of over 50% in size; also: potency is read from the fitted curve at half-maximal effect; as to activity change, negative = inhibition: series mostly up to about 92 µM
# Method in brief: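 Assay format: CHO-ADRB2 cells, 18-20hr seeding at 37C/5% CO2, then compound plus 1nM isoproterenol agonist mix for 0.5hr RT. Homogeneous time-resolved fluorescence cAMP detection after 1hr, expressed as 665/615 nm ratio.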
# [16] = target: D(2) dopamine receptor (Homo sapiens) (UniProt P14416); experiment: Dopamine D2 receptor (DRD2) small molecule agonists, cell-based qHTS assay (AID 1963594); also: nearly all actives have a fitted effect of over 35% in size
# Method in brief: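 HEK293 cells stably expressing human DRD2, pre-treated with PDE inhibitor Ro20-1724 (0.1 mM final) and compound 10 min at room temperature, then stimulated with NKH477 (200nM […]) for 30 min. cAMP read by HTRF (665/620 nm).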
# [17] = target: D(2) dopamine receptor (Homo sapiens) (UniProt P14416); experiment: Dopamine D2 receptor (DRD2) small molecule antagonists, cell-based qHTS assay (AID 1963595; active = well fitted inhibition curve with a large enough effect in the signal ratio in the repeat runs, with a control signal flat; the % refers to the signal ratio; also: potency is read from the fitted curve at half-maximal effect)
# Method in brief: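 Stable D2 receptor HEK293 line, 24 h after seeding. Compound preincubated 10 min, then quinpirole (12 nM) with forskolin analogue NKH477 (200 nM), 30 min, room temperature. Detection by time-resolved FRET of cAMP.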
# [18] = p53 small molecule agonists, cell-based qHTS assay with human liver microsomes: qHTS cell viability counter screen (AID 1963579); also: nearly all actives have a fitted effect of over 45% in size
# Method in brief: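 HLM-supplemented (0.5 mg/mL final) and NADPH-supplemented (0.5 mg/mL final) p53RE-bla cultures, 4,000 cells per well, were dosed with compounds in DMSO for 16 h at 37 C; luminescent ATP detection (CellTiter-Glo, 30 min, room temperature) quantified surviving cells.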
# [19] = target: Beta-2 adrenergic receptor (Homo sapiens) (UniProt P07550); experiment: Adrenergic beta2 receptor (ADRB2) small molecule agonists, cell-based qHTS assay (AID 1963593);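 also: CHO cells stably overexpressing human ADRB2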
# Method in brief: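 CHO cells stably over-expressing ADRB2 were plated overnight at 37C, then dosed with compounds plus a stimulation mix containing 100uM IBMX and 25uM Ro-20-1724 for 0.5hr at room temperature. cAMP was measured by HTRF competition, 1hr.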
# KiSS-1 receptor (Homo sapiens), sequence (Q969F8 whole entry, looked up): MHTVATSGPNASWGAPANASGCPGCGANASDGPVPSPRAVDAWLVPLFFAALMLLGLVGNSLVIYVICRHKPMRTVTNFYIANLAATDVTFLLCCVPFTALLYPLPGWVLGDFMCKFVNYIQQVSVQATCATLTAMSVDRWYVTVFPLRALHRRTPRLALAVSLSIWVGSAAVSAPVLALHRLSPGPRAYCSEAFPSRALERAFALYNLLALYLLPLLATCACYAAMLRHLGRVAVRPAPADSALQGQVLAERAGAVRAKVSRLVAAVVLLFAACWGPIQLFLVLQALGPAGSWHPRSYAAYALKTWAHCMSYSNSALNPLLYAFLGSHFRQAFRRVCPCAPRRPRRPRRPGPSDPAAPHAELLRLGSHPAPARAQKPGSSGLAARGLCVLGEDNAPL
# 5-hydroxytryptamine receptor 2A (Homo sapiens), sequence (P28223 whole entry, looked up): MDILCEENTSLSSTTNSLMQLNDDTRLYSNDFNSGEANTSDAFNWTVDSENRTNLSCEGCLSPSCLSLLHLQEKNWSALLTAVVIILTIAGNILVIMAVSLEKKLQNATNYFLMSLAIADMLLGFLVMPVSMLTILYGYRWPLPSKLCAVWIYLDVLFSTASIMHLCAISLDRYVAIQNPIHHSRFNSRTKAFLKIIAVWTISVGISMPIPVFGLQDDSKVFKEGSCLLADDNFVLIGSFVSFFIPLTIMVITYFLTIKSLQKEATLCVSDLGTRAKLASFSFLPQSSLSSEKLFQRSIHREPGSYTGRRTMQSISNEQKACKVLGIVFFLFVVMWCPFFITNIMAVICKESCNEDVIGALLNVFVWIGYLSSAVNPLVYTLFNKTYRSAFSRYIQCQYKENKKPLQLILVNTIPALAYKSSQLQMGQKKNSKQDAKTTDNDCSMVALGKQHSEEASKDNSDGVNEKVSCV
# Muscarinic acetylcholine receptor M1 (Homo sapiens), sequence (P11229 whole entry, looked up): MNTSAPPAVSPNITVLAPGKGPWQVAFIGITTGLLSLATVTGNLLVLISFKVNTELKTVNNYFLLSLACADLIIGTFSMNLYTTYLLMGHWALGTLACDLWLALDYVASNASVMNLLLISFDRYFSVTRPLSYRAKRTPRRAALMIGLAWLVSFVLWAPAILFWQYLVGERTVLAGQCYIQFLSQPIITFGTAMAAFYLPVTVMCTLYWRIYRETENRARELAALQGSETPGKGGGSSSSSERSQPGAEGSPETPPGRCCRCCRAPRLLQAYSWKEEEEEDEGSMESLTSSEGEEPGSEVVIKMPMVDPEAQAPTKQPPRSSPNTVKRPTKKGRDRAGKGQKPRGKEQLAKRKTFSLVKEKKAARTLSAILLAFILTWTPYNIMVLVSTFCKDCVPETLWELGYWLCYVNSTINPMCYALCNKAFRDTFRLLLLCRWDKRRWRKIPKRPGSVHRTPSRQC
# Beta-2 adrenergic receptor (Homo sapiens), sequence (P07550 whole entry, looked up): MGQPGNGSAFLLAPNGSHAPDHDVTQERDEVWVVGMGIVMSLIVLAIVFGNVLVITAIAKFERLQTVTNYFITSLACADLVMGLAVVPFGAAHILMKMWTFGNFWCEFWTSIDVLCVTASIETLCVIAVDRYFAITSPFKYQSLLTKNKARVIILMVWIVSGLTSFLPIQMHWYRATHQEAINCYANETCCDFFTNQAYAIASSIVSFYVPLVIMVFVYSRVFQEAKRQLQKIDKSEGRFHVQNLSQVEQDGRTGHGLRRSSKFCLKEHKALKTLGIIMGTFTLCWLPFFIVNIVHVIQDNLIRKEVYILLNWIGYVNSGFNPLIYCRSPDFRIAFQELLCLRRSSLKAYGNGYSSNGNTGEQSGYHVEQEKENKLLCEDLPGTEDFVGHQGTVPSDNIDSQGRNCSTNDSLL
# D(2) dopamine receptor (Homo sapiens), sequence (P14416 whole entry, looked up): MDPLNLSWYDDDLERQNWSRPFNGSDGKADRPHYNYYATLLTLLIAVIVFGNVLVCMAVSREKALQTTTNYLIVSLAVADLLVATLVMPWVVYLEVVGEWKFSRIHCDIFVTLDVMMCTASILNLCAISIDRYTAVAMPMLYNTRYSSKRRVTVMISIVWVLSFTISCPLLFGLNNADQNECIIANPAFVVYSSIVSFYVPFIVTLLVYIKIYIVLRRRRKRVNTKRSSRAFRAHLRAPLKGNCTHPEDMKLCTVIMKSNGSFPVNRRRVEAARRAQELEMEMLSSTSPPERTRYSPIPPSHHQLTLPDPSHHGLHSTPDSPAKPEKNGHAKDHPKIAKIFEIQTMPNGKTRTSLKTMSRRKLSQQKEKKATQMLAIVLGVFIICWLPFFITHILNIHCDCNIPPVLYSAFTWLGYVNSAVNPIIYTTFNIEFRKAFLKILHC
smiles,measurement,setting,value
CNCCCCOc1ccccc1Cc1ccccc1,Potency,[1],inactive
same,Potency,[2],inactive
same,Potency,[3],inactive
same,Potency,[4],inactive
same,Potency,[5],inactive
same,Potency,[6],inactive
same,Potency,[7],inactive
same,Potency,[8],inactive
same,Potency,[9],115 nM (active)
same,Potency,[10],10.7 µM (active)
same,Potency,[11],inactive
same,Potency,[12],inactive
same,Potency,[13],inactive
same,Potency,[14],inactive
same,Potency,[15],8.41 µM (active)
same,Potency,[16],inactive
same,Potency,[17],inactive
CCOC(=O)[C@H](CCc1ccccc1)N[C@H]1CCc2ccccc2N(CC(=O)O)C1=O,Potency,[1],inactive
same,Potency,[2],inactive
same,Potency,[3],inactive
same,Potency,[18],inactive
same,Potency,[6],inactive
same,Potency,[7],inactive
same,Potency,[15],23.7 µM (active)
same,Potency,[17],inactive
CCCCCC(C)O (stereo not given),Potency,[1],inactive
same,Potency,[2],inactive
same,Potency,[3],inactive
same,Potency,[18],inactive
same,Potency,[6],inactive
same,Potency,[7],inactive
same,Potency,[9],inactive
same,Potency,[10],inactive
same,Potency,[11],inactive
same,Potency,[12],inactive
same,Potency,[13],inactive
same,Potency,[14],inactive
same,Potency,[15],inactive
same,Potency,[19],inactive
same,Potency,[16],inactive
same,Potency,[17],inactive
Oc1cc2c(cc1O)[C@H]1c3ccc(O)c(O)c3OC[C@@]1(O)C2,Potency,[1],inactive
same,Potency,[3],inactive
same,Potency,[4],inactive
same,Potency,[5],inactive
same,Potency,[18],inactive
same,Potency,[6],inactive
same,Potency,[7],inactive
same,Potency,[9],inactive
same,Potency,[10],inactive
same,Potency,[11],inactive
same,Potency,[12],inactive
same,Potency,[13],inactive
CCCCc1ccc2nc(NC(=O)OC)[nH]c2c1,Potency,[1],4.22 µM (active)
same,Potency,[2],inactive
same,Potency,[3],inactive
same,Potency,[4],inactive
same,Potency,[5],inactive
same,Potency,[9],inactive
same,Potency,[10],inactive
same,Potency,[11],inactive
same,Potency,[12],inactive
same,Potency,[14],inactive
same,Potency,[15],inactive
same,Potency,[19],inactive
same,Potency,[16],inactive
same,Potency,[17],inactive
CCN(CC)CCCC(C)Nc1ccnc2cc(Cl)ccc12 (stereo not given),"activity, positive = activation",[1],-10.3% [at 8.39 µM] and 0.993% [at 19 µM]
same,activation,[2],-0.539% [at 6.97 µM] and -0.536% [at 15.8 µM]
same,activation,[3],0.411% [at 5.23 µM] and -0.526% [at 11.8 µM]
same,"activity change, negative = cytotoxicity",[18],1.38% [at 5.99 µM] and -6.37% [at 13.5 µM]
same,"activity change, negative = cytotoxicity",[6],0.0381% [at 5.99 µM] and -13.2% [at 13.5 µM]
same,"activity change, negative = cytotoxicity",[7],-9.2% [at 5.99 µM] and -2.12% [at 13.5 µM]
same,"activity, negative = inhibition",[9],2.23% [at 5.62 µM] and 1.08% [at 12.7 µM]
same,activation,[10],-0.411% [at 7.02 µM] and 1.58% [at 15.9 µM]
same,Potency,[11],2.52 µM (active)
same,activation,[12],-0.78% [at 6.97 µM] and -0.406% [at 15.8 µM]
same,"activity change, negative = inhibition",[15],0.663% [at 8.39 µM] and -0.0752% [at 19 µM]
same,activation,[19],0.827% [at 19 µM]
same,activation,[16],-2.86% [at 8.39 µM]
same,"activity change, negative = inhibition",[17],-2.41% [at 8.38 µM] and 1.11% [at 18.9 µM]
CC(C)=CCNc1ncnc2c1ncn2[C@@H]1O[C@H](CO)[C@@H](O)[C@H]1O,Potency,[1],7.5 µM (active)
same,Potency,[2],inactive
same,Potency,[3],inactive
same,Potency,[4],inactive
same,Potency,[5],inactive
same,Potency,[18],inactive
same,Potency,[6],inactive
same,Potency,[9],inactive
same,Potency,[10],inactive
same,Potency,[11],inactive
same,Potency,[12],inactive
same,Potency,[13],11.9 µM (active)
same,Potency,[15],inactive
same,Potency,[17],9.44 µM (active)
O=C(Nc1ccc(Cl)cc1)Nc1ccc(Cl)c(C(F)(F)F)c1,Potency,[1],11.9 µM (active)
same,Potency,[2],inactive
same,Potency,[3],inactive
same,Potency,[5],inactive
same,Potency,[18],inactive
same,Potency,[6],inactive
same,Potency,[10],inactive
same,Potency,[11],inactive
same,Potency,[12],inactive
same,Potency,[16],inactive
same,Potency,[17],inactive
COc1cc([N+](=O)[O-])ccc1N,Potency,[1],inactive
same,Potency,[2],inactive
same,Potency,[3],inactive
same,Potency,[4],inactive
same,Potency,[18],inactive
same,Potency,[6],inactive
same,Potency,[7],inactive
same,Potency,[8],inactive
same,Potency,[9],inactive
same,Potency,[10],inactive
same,Potency,[11],inactive
same,Potency,[12],inactive
same,Potency,[13],inactive
same,Potency,[14],inactive
same,Potency,[15],inactive
same,Potency,[19],inactive
same,Potency,[16],inactive
same,Potency,[17],inactive
C=C1C(=C/C=C2\CCC[C@]3(C)[C@@H]([C@H](C)/C=C/[C@@H](O)C4CC4)CC[C@@H]23)C[C@@H](O)C[C@@H]1O,Potency,[1],inactive
same,Potency,[2],inactive
same,Potency,[3],inactive
same,Potency,[18],inactive
same,Potency,[6],inactive
same,Potency,[7],inactive
same,Potency,[11],inactive
same,Potency,[15],inactive
same,Potency,[16],inactive
same,Potency,[17],inactive
C1C2OC2C2C1C1CC2C2OC12 (stereo not given),Potency,[1],inactive
same,Potency,[2],inactive
same,Potency,[3],inactive
same,Potency,[18],inactive
same,Potency,[6],inactive
same,Potency,[7],inactive
same,Potency,[9],inactive
same,Potency,[12],inactive
same,Potency,[14],inactive
same,Potency,[15],inactive
same,Potency,[16],inactive
same,Potency,[17],inactive
CN1CCCN(C(c2ccccc2)c2ccc(Cl)cc2)CC1 (stereo not given),Potency,[1],inactive
same,Potency,[3],inactive
same,Potency,[4],inactive
same,Potency,[5],inactive
same,Potency,[18],inactive
same,Potency,[6],inactive
same,Potency,[10],inactive
same,Potency,[11],0.0231 µM (active)
same,Potency,[12],inactive
same,Potency,[13],inactive
same,Potency,[14],inactive
same,Potency,[19],inactive
same,Potency,[16],inactive
same,Potency,[17],26.6 µM (active)
